This is an account of results in PubChem BioAssay (NCATS).

The structures appear in SMILES notation. Results with a measured potency or affinity are listed apart. Values without a mark were called inactive. How the calls were made is not given here.
Further: 0% is about no effect.

The conditions of this experiment: Ebola virus entry assay, green fluorescence channel.
Consider `CNCC(O)c1ccc(O)c(O)c1` (configuration not stated), for which the efficacy is 44.4%. Under `Cc1c(N(C)CS(=O)(=O)O)c(=O)n(-c2ccccc2)n1C` stands -26.4%; under `Cc1nc(-c2ccc(Cl)cc2)oc1COC(C)(C)C(=O)O`, -18.2%; under `CCc1oc2ccccc2c1C(=O)c1cc(I)c(O)c(I)c1`, -12%.

With `NS(=O)(=O)c1ccc(C(=O)O)cc1`, the efficacy is 11%. With `Cc1ncc(CO)c(C=O)c1O`, the efficacy is -24.1%.

Turning to `C[C@]12CC[C@@H]3c4ccc(OC(=O)N(CCCl)CCCl)cc4CC[C@H]3[C@@H]1CC[C@@H]2O`, the efficacy is -12.5%. For `Oc1c(Br)cc(Br)c2cccnc12`, the efficacy is -19.4%. As to `Cc1ccc(C(=O)C(=O)O)cc1C`, the efficacy is -11.1%. Consider `CN=C(NC#N)Nc1ccc(C2=NNC(=O)CC2C)cc1` (configuration not stated), for which the efficacy was -19.1%.

For the molecule `COc1cc(/C=C/C(N)=O)cc(OC)c1OC`, the efficacy is -22.5%. With `Clc1ccc(C(c2ccc(Cl)cc2)C(Cl)(Cl)Cl)cc1`, the efficacy was 25.5%.

With `Cc1cc(O)cc2c1O[C@](C)(CCC[C@H](C)CCC[C@H](C)CCCC(C)C)CC2`, the efficacy is -22.5%.

Turning to `NC(=O)c1cc[n+](CC2=C(C(=O)[O-])N3C(=O)[C@@H](NC(=O)Cc4cccs4)[C@H]3SC2)cc1`, the efficacy was -13.3%.

Take `CC(C)(C)C1CCC(CC2=C(O)c3ccccc3C(=O)C2=O)CC1` (configuration not stated): the efficacy was -22.8%. For the molecule `CC(C)(C)NCC(O)c1cc(Cl)c(N)c(C(F)(F)F)c1` (configuration not stated), the efficacy is 12.5%. As for `Nc1nc(-c2ccccc2)c(Br)c(=O)[nH]1`, the efficacy was -17%.
